From PubChem BioAssay
Activity calls are given as the source filed them.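 The calls were made as follows: active = inhibition at or above 50% relative to wild type and mutant plate controls; inactive = inhibition below 50%.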

Test: loss of swimming-algae plug formation – whole organism, Chlamydomonas reinhardtii, WT vs cilia-less mutant, absorbance, 96-well, primary screen (AID 463189);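 also: 0% = wild type cc124 cells in DMSO and 100% = ciliumless bld1 mutant cells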
Conditions: Chlamydomonas reinhardtii gravitaxis, OD600 absorbance, 2 days; at 10 µM; stronger effect = higher value

| Structure (SMILES) | inhibition |
| --- | --- |
| NC(CCCCCP(=O)(O)O)C(=O)O (stereo not drawn) | -3.46% (inactive) |
| Cc1ncc(CNC(=O)N(CCCl)N=O)c(N)n1 | 3.94% (inactive) |
| CCCN1CCC[C@@H](c2cccc(O)c2)C1 | 0.338% (inactive) |
| c1ccc2cc(CC3=NCCN3)ccc2c1 | 1.93% (inactive) |
| C[C@]12CC[C@H](O)CC1=CC[C@@H]1[C@@H]2CC[C@]2(C)C(=O)CC[C@@H]12 | -2.3% (inactive) |
| C=CCN1CC[C@]23CCCCC2[C@H]1Cc1ccc(O)cc13 (stereo partly drawn) | 7.64% (inactive) |
| CCC1(C2=NCCN2)Cc2ccccc2O1 (stereo not drawn) | -5.93% (inactive) |
| NC1CCc2cc(O)c(O)cc2C1 (stereo not drawn) | -5.92% (inactive) |
| CCCCCCCCCCCCCC(=O)O[C@@H]1[C@@H](C)[C@@]2(O)[C@@H](C=C(CO)C[C@@]3(O)C(=O)C(C)=C[C@@H]23)C2C(C)(C)[C@@]21OC(C)=O (stereo partly drawn) | -13.4% (inactive) |
| CC1=C[C@@H]2c3cccc4[nH]cc(c34)C[C@H]2N(C)C1 | 69.4% (active) |
| CC[C@@H](CO)NC(=O)[C@@H]1C=C2c3cccc4[nH]cc(c34)C[C@H]2N(C)C1 | -0.368% (inactive) |
| NCC(CP(=O)(O)O)c1ccc(Cl)cc1 (stereo not drawn) | -3.38% (inactive) |
| NC(CCP(=O)(O)O)C(=O)O (stereo not drawn) | 17.2% (inactive) |
| COc1ccc2c(c1)[C@@]13CCCC[C@H]1[C@@H](C2)NCC3 | 4.9% (inactive) |
| C[C@H](N)CN1CCc2ccc(Br)cc21 | -3.37% (inactive) |
| C[C@]12Cc3cn4c(nc3C=C1CCC1C2CC[C@@]2(C)[C@H]1CC[C@@]2(O)C#N)nc1ccccc14 (stereo partly drawn) | 72.1% (active) |
| CCCN(CCC)C1CCc2ccc(O)cc2C1 (stereo not drawn) | 1.06% (inactive) |
| C[C@@H]1O[C@H](C[N+](C)(C)C)CS1 | 4.65% (inactive) |
| Nc1ncnc2c1ncn2[C@@H]1O[C@H](COP(=O)(O)CP(=O)(O)OP(=O)(O)O)[C@H](O)C1O (stereo partly drawn) | 8.43% (inactive) |

| Structure (SMILES) | inhibition |
| --- | --- |
| Clc1cc(I)cc(Cl)c1NC1=NCCN1 | 9.51% (inactive) |
| C[N+](C)(C)CC#CCOC(=O)Nc1cccc(Cl)c1 | 2.56% (inactive) |
| Fc1ccc(C(OCCN2CCN(CCCc3ccccc3)CC2)c2ccc(F)cc2)cc1 | 12.7% (inactive) |
| CCCN(CCC)C(=O)Cc1c(-c2ccc(Cl)cc2)nc2c(Cl)cc(Cl)cn12 | -9.74% (inactive) |
| CCOC(=O)c1ncn2c1[C@@H]1CCCN1C(=O)c1cc(OC)ccc1-2 | 6.1% (inactive) |
| C[N+]1(C)CCOC(O)(c2ccc(-c3ccc(C4(O)C[N+](C)(C)CCO4)cc3)cc2)C1 (stereo not drawn) | 1.34% (inactive) |
| C[N+]1(C)CCC(OC(=O)C(c2ccccc2)c2ccccc2)CC1 | -7.08% (inactive) |
| COc1ccc2[nH]c3c(c2c1)CCNC3 | -4.14% (inactive) |
| S=C=Nc1cccc(C2(N3CCCCC3)CCCCC2)c1 | 10.2% (inactive) |
| N#CC(C#N)=Cc1ccc([N+](=O)[O-])c(O)c1 | 2.16% (inactive) |
| C=CCN1CC[C@]23c4c5ccc(O)c4O[C@H]2/C(=N/NC(=O)c2ccccc2)CC[C@@]3(O)[C@H]1C5 | 2.64% (inactive) |
| CC1=NN=C(c2ccc(N)cc2)c2cc3c(cc2C1)OCO3 | -2.8% (inactive) |
| N[C@@H](CCl)C(=O)O | 3.95% (inactive) |
| c1ccc(CCCN2CCN(CCOC(c3ccccc3)c3ccccc3)CC2)cc1 | 20% (inactive) |
| CCn1cnc2c(Nc3cccc(Cl)c3)nc(N[C@@H]3CCCC[C@@H]3N)nc21 | 4.56% (inactive) |
| NC(=O)CI | -0.903% (inactive) |
| Cc1o[nH]c(=O)c1CC(N)C(=O)O (stereo not drawn) | 5.41% (inactive) |
| C#CCN(C)[C@@H](C)Cc1ccccc1 | 7.92% (inactive) |
| NC(=O)COc1c(F)cc(SCCNS(=O)(=O)c2ccccc2)cc1F | 4.45% (inactive) |
